Reference: PubChem BioAssay (NCATS)
Records with an inconclusive call do not appear. Activity calls are given as the source filed them. Unless noted, the call rests on the fitted dose curve; in most records, active means well fitted curve in the direction sought with a large enough effect; inconclusive means small, poorly fitted or top-dose-only effect, or another doubt; inactive means no such curve, though single readings can be large; an effect the other way counts as inactive or inconclusive.

Experiments:
[1] = S16 Schwann cell PMP22 intronic element beta-lactamase assay (AID 624044; calls by dose curve;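 further: 0% = DMSO and -100% = potassium clavulanate positive control; nearly all actives have a fitted effect of over 15% in size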)
In short: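 Rat S16 Schwann cells with beta-Lac driven by a PMP22 intronic element, compound-treated 24 h at 37 °C. LiveBLAzer FRET B/G read: 460 nm normalized to potassium clavulanate vs DMSO; 535 nm FRET as viability; concentration-effect curves classified.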

[2] = qHTS assay for small molecule activators of the p53 signaling pathway (AID 651743; active means well fitted activation curve with a large enough effect in the signal ratio, not every such curve was filed as active; the % refers to the signal ratio; further: % of control where 0% means no effect); details: HCT-116 p53RE-bla, beta-lactamase FRET ratio, 16 h; activation: stronger effect = higher value
In short: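 Cell-based beta-lactamase reporter (p53 response elements, HCT-116 background). After a 5-hour preincubation, cells received compound for 16 hours at 37 C; substrate development ran 2 hours at room temperature.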

[3] = qHTS assay for small molecule activators of the nuclear factor-kappa B (NF-kB) signaling pathway (AID 651749; active means well fitted activation curve with a large enough effect in the signal ratio; the % refers to the signal ratio; further: % of control where 0% means no effect); details: NF-kB-bla ME-180 cells, beta-lactamase FRET ratio, 16 h; stronger effect = higher value
In short: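 Screening used 2,000 ME-180 reporter cells per well exposed to pinned compound (23 nL) or DMSO; after 16 hr at 37C, beta-lactamase expression under NF-kB control was assessed through FRET.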

[4] = qHTS assay for small molecule disruptors of the mitochondrial membrane potential - 1 hr assay (AID 651754; calls by dose curve; further: on the % scale 0 is the no-effect control and ±100 the full control effect; nearly all actives have a fitted effect of over 35% in size)
In short: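 HepG2, 2,000 cells/well, overnight attachment; cpd or DMSO 1 hr, 37C/5% CO2; Mito-MPS dye 30 min, 37C; fluorescence monomer (490/535) and aggregate (540/590).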

[5] = qHTS assay for small molecule disruptors of the mitochondrial membrane potential - 5 hr assay (AID 651755; calls by dose curve; further: on the % scale 0 is the no-effect control and ±100 the full control effect; nearly all actives have a fitted effect of over 40% in size)
In short: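 HepG2 cells, attached overnight at 37C, were exposed to compound or DMSO for 5 hr at 37C, 5% CO2. Mito-MPS dye was then added for 30 min, and fluorescence read at 490/535 nm (monomers) and 540/590 nm (aggregates).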

[6] = biological target: Tumor necrosis factor (Homo sapiens) (UniProt P01375); test: qHTS assay to identify small molecules that stimulate Tumor Necrosis Factor-alpha (TNF-alpha) secretion (AID 651757; active means well fitted curve in the direction sought with a large enough effect in the signal ratio; the % refers to the signal ratio; further: potency means the concentration at half of the fitted maximal effect)
Sequence of Tumor necrosis factor (Homo sapiens) (P01375 whole entry, looked up): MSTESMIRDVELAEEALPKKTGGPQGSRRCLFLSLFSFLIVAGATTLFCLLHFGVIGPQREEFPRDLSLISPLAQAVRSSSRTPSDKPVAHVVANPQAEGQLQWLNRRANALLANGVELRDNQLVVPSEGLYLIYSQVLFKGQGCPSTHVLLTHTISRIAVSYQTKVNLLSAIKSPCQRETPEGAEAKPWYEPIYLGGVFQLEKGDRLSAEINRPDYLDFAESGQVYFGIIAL
In short: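 Read-out is HTRF, a TR-FRET sandwich of cryptate- and XL665-labeled anti-TNF-alpha antibodies detecting cytokine secreted by THP-1 cells. Cells had been incubated with test compounds at 37 C for 17 hrs beforehand.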

[7] = qHTS assay for environmental chemicals that activate the Aryl hydrocarbon Receptor (AhR) signaling pathway (AID 651777); details: 1A2-DRE human hepatoma cells, luciferase, 24 h; activation: stronger effect = higher value; further: % of control where 0% means no effect; nearly all actives have a fitted effect of over 15% in size
In short: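 Following a 24 hr incubation with test chemicals at 37 C and 5% CO2, 1A2-DRE human hepatoma cells received One-Glo reagent; after 30 min at room temperature, luciferase output reflected CYP1A2 induction via AhR.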

[8] = biological target: Peroxisome proliferator-activated receptor alpha (Homo sapiens) (UniProt Q07869); test: qHTS assay for small molecule agonists of the peroxisome proliferator-activated receptor alpha (PPARalpha) signaling pathway (AID 651778); details: PathHunter PPARalpha complementation, chemiluminescence, 6 h; stronger effect = higher value; further: % of control where 0% means no effect
Sequence of Peroxisome proliferator-activated receptor alpha (Homo sapiens) (Q07869 whole entry, looked up): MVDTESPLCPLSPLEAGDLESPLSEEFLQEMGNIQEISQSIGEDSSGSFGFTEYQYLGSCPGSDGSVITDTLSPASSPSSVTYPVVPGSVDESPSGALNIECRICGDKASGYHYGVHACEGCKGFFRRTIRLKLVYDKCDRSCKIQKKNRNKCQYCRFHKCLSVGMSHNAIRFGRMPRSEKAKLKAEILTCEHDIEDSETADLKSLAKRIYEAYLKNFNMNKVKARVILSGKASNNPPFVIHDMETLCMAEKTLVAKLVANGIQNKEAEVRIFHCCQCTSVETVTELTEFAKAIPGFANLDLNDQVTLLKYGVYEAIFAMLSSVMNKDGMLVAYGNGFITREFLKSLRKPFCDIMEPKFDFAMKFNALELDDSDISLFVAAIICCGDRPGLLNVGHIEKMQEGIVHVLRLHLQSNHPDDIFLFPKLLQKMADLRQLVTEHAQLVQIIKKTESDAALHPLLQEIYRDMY
In short: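 Cells plated at 2,000/well and held overnight at 37 C, 5% CO2, then compound added by pin tool for 6 hr; after PathHunter detection reagent and 60 min at room temperature, chemiluminescence from enzyme complementation was read.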

[9] = qHTS assay for small molecule agonists of the antioxidant response element (ARE) signaling pathway measured by Nrf2-dependant transcriptional activity (AID 720636; active means well fitted curve in the direction sought with a large enough effect in the repeat runs; an effect the other way counts as inactive or inconclusive;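 further: HepG2 cells with an ARE-driven luciferase reporter; % of control where 0% means no effect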)
In short: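 ONE-Glo luminescence, read 30 min after reagent addition at room temperature, reflected ARE reporter activity in HepG2 cells that had been incubated with compound for 16 hr at 37 C in 1% dialyzed FBS.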

[10] = qHTS assay for small molecule antagonists of the retinoid-related orphan receptor gamma (ROR-gamma) signaling pathway - cell viability counter screen (AID 720652; active means well fitted curve in the direction sought with a large enough effect in the repeat runs; an effect the other way counts as inactive or inconclusive;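 further: compound exposure lasted 16 hr before ATP read; on the % scale 0 is the no-effect control and ±100 the full control effect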)
In short: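 Luminescence from CellTiter-Glo after 30 min at room temperature reported cellular ATP as the cytotoxicity measure. Cells were the CHO reporter line with doxycycline-induced ROR-gamma expression, exposed to compound for 16 hr at 37 C.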

[11] = qHTS assay for small molecule agonists of the antioxidant response element (ARE) signaling pathway measured by Nrf2-dependant transcriptional activity - cell viability counter screen (AID 720653; active means well fitted curve in the direction sought with a large enough effect in the repeat runs; an effect the other way counts as inactive or inconclusive; further: on the % scale 0 is the no-effect control and ±100 the full control effect); details: ARE-bla HepG2 viability, CellTiter-Glo ATP luminescence, 16 h; stronger effect = lower value
In short: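 ARE-bla HepG2 cells (2,000/well) rested 5 hrs at 37C/5% CO2, then exposed to compounds in DMSO for 16 hrs. Viability was read in the same wells as intracellular ATP by luminescence, 30 min at room temperature after reagent addition.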

[12] = qHTS assay for cell viability of HEK293 cells (AID 743288); details: ATP luminescence (CellTiter-Glo), 18 h, stronger effect = lower value; further: on the % scale 0 is the no-effect control and ±100 the full control effect; nearly all actives have a fitted effect of over 50% in size
In short: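 Total intracellular ATP, measured with a luciferase-coupled reagent, indicates the number of viable HEK293 cells. Exposure to test chemicals lasts 18 h at 37 C in 1,536-well format at 2,000 cells/well.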

[13] = qHTS assay for cell viability of the p53RE-bla HCT-116 cell line (AID 743292); further: on the % scale 0 is the no-effect control and ±100 the full control effect; nearly all actives have a fitted effect of over 55% in size
In short: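 After plating at 4,000 cells per well and a 5 h rest at 37 C, HCT-116 cells carrying p53RE-bla received test chemicals in DMSO. Sixteen hours later at 37 C, CellTiter-Glo was added and luminescence recorded following 30 min at room temperature.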

[14] = qHTS to identify inhibitors of the type 1 interferon - major histocompatibility complex class I in skeletal muscle: primary screen against the NCATS Mechanism Interrogation Plate v5.0 (MIPE) Libary (AID 1347411);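 further: plate controls were vehicle for no effect and reference inhibitor for full effect; nearly all actives have a fitted effect of over 65% in size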
In short: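 Luminescence from HiBiT-tagged endogenous HLA-B*08:01 served as the MHC class I read-out. CRISPR-engineered C25cl48 human myoblasts received 4.0 ng/ml IFN-beta plus compound for 24 hrs, with an 11-point, 1:3 series topping at 46 uM final.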

[15] = Primary qHTS for inhibitors of nuclear receptor binding SET domain protein 2 (NSD2) in an isogenic RCH-ACV NSD2 p.E1099K mutant (9B) (AID 1645876); further: on the % scale 0 is the no-effect control and ±100 the full control effect; nearly all actives have a fitted effect of over 70% in size
[16] = Primary qHTS for inhibitors of nuclear receptor binding SET domain protein 2 (NSD2) in an RCH-ACV wild type WT cells (2C) (AID 1645877); further: on the % scale 0 is the no-effect control and ±100 the full control effect; nearly all actives have a fitted effect of over 70% in size
[17] = biological target: Glutathione peroxidase 1 (Homo sapiens) (UniProt P07203); test: Primary qHTS Assay for Inhibitors of Recombinant Selenoprotein Glutathione Peroxidase 1 (GPX1) (AID 1845191); further: on the % scale 0 is the no-effect control and ±100 the full control effect; nearly all actives have a fitted effect of over 65% in size
Sequence of Glutathione peroxidase 1 (Homo sapiens) (P07203 whole entry, looked up): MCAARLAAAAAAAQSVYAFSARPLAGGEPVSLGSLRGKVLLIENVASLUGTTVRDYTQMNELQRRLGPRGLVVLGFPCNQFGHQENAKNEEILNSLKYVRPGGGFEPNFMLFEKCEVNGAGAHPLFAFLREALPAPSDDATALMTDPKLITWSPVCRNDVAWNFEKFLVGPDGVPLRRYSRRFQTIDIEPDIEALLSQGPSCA
In short: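 Recombinant GPX1 (10 nM final) was preincubated with compound for 30 min at room temperature, then reacted with 1 mM GSH, 0.5 mM CHP, 0.5 mM NADPH and 100 nM glutathione reductase; NADPH fluorescence (340/450 nm) was read at 0 and 15 min.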

[18] = biological target: Phospholipid hydroperoxide glutathione peroxidase GPX4 (Homo sapiens) (UniProt P36969); test: Primary qHTS Assay for Inhibitors of Recombinant Selenoprotein Glutathione Peroxidase 4 (GPX4) (AID 1845192); details: outcome: dose series up to 50 µM unless noted; further: on the % scale 0 is the no-effect control and ±100 the full control effect; nearly all actives have a fitted effect of over 65% in size
Sequence of Phospholipid hydroperoxide glutathione peroxidase GPX4 (Homo sapiens) (P36969 whole entry, looked up): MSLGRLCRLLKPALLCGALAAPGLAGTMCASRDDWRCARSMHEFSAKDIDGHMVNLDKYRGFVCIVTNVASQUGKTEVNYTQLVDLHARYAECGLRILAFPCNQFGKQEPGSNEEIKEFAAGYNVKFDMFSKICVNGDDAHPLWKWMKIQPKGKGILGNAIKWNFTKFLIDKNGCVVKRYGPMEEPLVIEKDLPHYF
In short: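 GR-coupled readout: 100 nM GR, 1 mM GSH, 0.5 mM NADPH; NADPH fluorescence (ex 340/em 450 nm) read at t=0 and after 15 min RT. GPX4 200 nM, preincubated 30 min with compound; substrate 0.5 mM CHP.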

[19] = qHTS drug screen for cell cycle checkpoint inhibitors in PARPi-resistant BRCA-mutant ovarian cancer cell lines. (AID 1963452; calls by dose curve); details: PEO1/OlaR viability, CellTiter-Glo luminescence, 96 h, stronger effect = lower value
In short: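 PEO1, PEO4 and PEO1/OlaR ovarian cancer cells, 600 per well, exposed 96 h at 37C to a dilution series. Viability read by CellTiter-Glo luminescence, normalized to DMSO and empty wells; activity summarized as Z-AUC.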

[20] = qHTS profiling for inhibitors of Plasmodium falciparum proliferation (AID 504749);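 further: 0% = DMSO vehicle and full inhibition = artemisinin control; nearly all actives have a fitted effect of over 60% in size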; details: P. falciparum in erythrocytes, SYBR Green DNA, 72 h; at 28.7 µM (top of the series); parasite line A
In short: (§1)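 Parasite proliferation within erythrocytes, 72 h exposure. Endpoint: SYBR Green I fluorescence after overnight lysis at room temperature. Controls: 0.29 uM artemisinin, DMSO.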

7G8 = test: as above; details: P. falciparum in erythrocytes, SYBR Green DNA, 72 h; series mostly up to 28.7 µM
In short: as §1

AA1029 = test: as above; details: P. falciparum in erythrocytes, SYBR Green DNA, 72 h; series mostly up to 28.7 µM
In short: as §1

AS120 = test: as above; details: P. falciparum in erythrocytes, SYBR Green DNA, 72 h; series mostly up to 28.7 µM
In short: as §1

ATS189 = test: as above; details: P. falciparum in erythrocytes, SYBR Green DNA, 72 h; series mostly up to 28.7 µM
In short: as §1

ATS95 = test: as above; details: P. falciparum in erythrocytes, SYBR Green DNA, 72 h; series mostly up to 28.7 µM
In short: as §1

C2A = test: as above; details: P. falciparum in erythrocytes, SYBR Green DNA, 72 h; series mostly up to 28.7 µM
In short: as §1

CP185 = test: as above; details: P. falciparum in erythrocytes, SYBR Green DNA, 72 h; series mostly up to 28.7 µM
In short: as §1

CP191 = test: as above; details: P. falciparum in erythrocytes, SYBR Green DNA, 72 h; series mostly up to 28.7 µM
In short: as §1

CP192 = test: as above; details: P. falciparum in erythrocytes, SYBR Green DNA, 72 h; series mostly up to 28.7 µM
In short: as §1

CP194 = test: as above; details: P. falciparum in erythrocytes, SYBR Green DNA, 72 h; series mostly up to 28.7 µM
In short: as §1

CP201 = test: as above; details: P. falciparum in erythrocytes, SYBR Green DNA, 72 h; series mostly up to 28.7 µM
In short: as §1

CP203 = test: as above; details: P. falciparum in erythrocytes, SYBR Green DNA, 72 h; series mostly up to 28.7 µM
In short: as §1

CP211 = test: as above; details: P. falciparum in erythrocytes, SYBR Green DNA, 72 h; series mostly up to 28.7 µM
In short: as §1

CP217 = test: as above; details: P. falciparum in erythrocytes, SYBR Green DNA, 72 h; series mostly up to 28.7 µM
In short: as §1

CP237 = test: as above; details: P. falciparum in erythrocytes, SYBR Green DNA, 72 h; series mostly up to 28.7 µM
In short: as §1

CP238 = test: as above; details: P. falciparum in erythrocytes, SYBR Green DNA, 72 h; series mostly up to 28.7 µM
In short: as §1

CP247 = test: as above; details: P. falciparum in erythrocytes, SYBR Green DNA, 72 h; series mostly up to 28.7 µM
In short: as §1

C[C@@H]1[C@H](O)[C@@H](C)/C=C/C=C/C=C/C=C/C=C/C=C/C=C/[C@H](O[C@@H]2O[C@H](C)[C@@H](O)[C@H](N)[C@@H]2O)C[C@@H]2O[C@](O)(C[C@@H](O)C[C@@H](O)[C@H](O)CC[C@@H](O)C[C@@H](O)CC(=O)O[C@H]1C)C[C@H](O)[C@H]2C(=O)O
inactive: outcome [1] | activation [2] 0.804% | activation [3] -0.187% | Potency [4] | Potency [5] | activation [7] 0.282% | max response [8] 6.84% | outcome [9] | outcome [10] | max response [11] -15.2% | max response [12] -1.04% | Potency [13] | Potency [14] | Potency [15] | Potency [16] | Potency [17] | Potency [18] | Z-AUC [19] 1.47 | activity, negative = inhibition [20] -1.42% | Potency (7G8) | Potency (AA1029) | Potency (AS120) | Potency (ATS189) | Potency (ATS95) | Potency (C2A) | Potency (CP185) | Potency (CP191) | Potency (CP192) | Potency (CP194) | Potency (CP201) | Potency (CP203) | Potency (CP211) | Potency (CP217) | Potency (CP237) | Potency (CP238) | Potency (CP247)
1.61: Z-AUC ([19]; measured here: PEO4 Z-AUC)
active: Potency [6] 42.2 µM
1.65: Z-AUC ([19]; measured here: PEO1 parental Z-AUC)
